Rab9 prom act: qHTS Assay for Rab9 Promoter Activators | 2.8% of 320,000 active | Huh7 Rab9 promoter-luciferase reporter, luminescence, 24 h | Potency, µM (doses to about 9.22 µM), actives largely listed as activators | AID 485297, 2010; also: nearly all actives have a fitted effect of over 60% in size
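Huh7 cells stably carrying a Rab9 promoter-luciferase reporter, 1500 cells per well in OP-MEM I with 10% FBS, treated with compound 24 hours at 37C. Luciferase activity read by luminescence after 10 minutes with Amplite reagent.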
FLuc modulator: qHTS profiling assay for firefly luciferase inhibitor/activator using purifed enzyme and Km concentrations of substrates (counterscreen for miR-21 project); purified FLuc, Km substrates, luminescence inhibition; Potency, µM (doses to about 57.5 µM), actives largely listed as inhibitors; 6.9% of 360,000 active; AID 588342, 2011; also: nearly all actives have a fitted effect of over 55% in size
Target sequence (P08659 whole entry, looked up): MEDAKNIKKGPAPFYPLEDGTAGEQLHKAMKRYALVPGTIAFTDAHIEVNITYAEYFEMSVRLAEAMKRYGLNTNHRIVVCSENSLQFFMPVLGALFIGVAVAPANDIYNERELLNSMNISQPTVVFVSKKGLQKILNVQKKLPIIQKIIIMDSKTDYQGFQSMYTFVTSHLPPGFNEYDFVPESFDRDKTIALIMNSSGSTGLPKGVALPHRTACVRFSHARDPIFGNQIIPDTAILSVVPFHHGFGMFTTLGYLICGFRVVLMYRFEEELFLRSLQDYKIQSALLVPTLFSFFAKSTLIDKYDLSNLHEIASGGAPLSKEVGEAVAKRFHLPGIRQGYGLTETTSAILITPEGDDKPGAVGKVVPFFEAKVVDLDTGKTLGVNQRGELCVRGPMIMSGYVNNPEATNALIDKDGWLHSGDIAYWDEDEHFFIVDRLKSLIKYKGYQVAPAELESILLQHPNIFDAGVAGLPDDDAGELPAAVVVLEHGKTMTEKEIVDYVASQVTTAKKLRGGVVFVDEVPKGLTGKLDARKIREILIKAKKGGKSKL
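Purified P. pyralis luciferase, 10 nM final, with Km-level 10 uM D-luciferin and 10 uM ATP in 50 mM Tris acetate pH 7.5, 10 mM Mg acetate, 0.01% Tween-20, 0.05% BSA; 6-point qHTS titration about 60 µM downward; luminescence read.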
ELG1 genotoxic: qHTS screen for small molecules that induce genotoxicity in human embryonic kidney (HEK293T) cells expressing luciferase-tagged ELG1 | Potency, µM (titrated, usually from 46 µM), hits mostly activators | 1.3% of 330,000 active | AID 504466, 2011 | HEK293T ELG1-luciferase reporter, luminescence, 16 h; also: nearly all actives have a fitted effect of over 60% in size
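Cells (2,000/well) expressing the ELG1-luciferase fusion are dosed by pin tool and kept 16 hr at 37 °C, 5% CO2. Signal comes from ONE-Glo luciferase reagent after 30 min at room temperature.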
SMN2 splice up: qHTS Assay for Enhancers of SMN2 Splice Variant Expression | HEK293 SMN2-luciferase splicing reporter, luminescence, 30-36 h | Potency, µM (doses to about 46.1 µM), actives largely listed as activators | 2.8% of 210,000 active; also: nearly all actives have a fitted effect of over 55% in size
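qHTS luciferase splicing reporter: luminescence rises when SMN2 exon 7 is included in transfected HEK293 cells. Compound exposure lasted 30-36 h at 37C, with 4.5 mM final sodium butyrate as control, followed by a ONE-Glo read.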
NPC1 prom act: qHTS Assay for NPC1 Promoter Activators. Potency, µM (titrated, usually from 9.22 µM), most hits filed as activators. Huh7 NPC1 promoter luciferase reporter, 24 h. 2.4% of 320,000 active; also: nearly all actives have a fitted effect of over 60% in size
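Huh7 cells stably carrying NPC1 promoter–luciferase, plated in Opti-MEM with 10% FBS for 2 h, were exposed to compound in DMSO for 24 h at 37 °C; luciferase reagent was added for 10 min and luminescence read.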
Large screens that a line does not name were inactive. This is a sample that favours compounds with a hit; in the whole collection about 7.5% have one here. Calls follow the shape of the dose curve; as a rule, active = well fitted curve in the direction sought with a large enough effect; inconclusive = small, poorly fitted or top-dose-only effect, or another doubt; inactive = no such curve, though single readings can be large; an effect the other way counts as inactive or inconclusive.

c1ccc(-c2nnc(-c3ccncc3)o2)cc1	Rab9 prom act 3.16µM, FLuc modulator inconclusive, NPC1 prom act inconclusive
O=C1CCCN1CCCN=c1c([N+](=O)[O-])nn(-c2ccc(Cl)cc2)n1O	none
O=C1OC[C@H](Cc2ccc3c(c2)OCO3)/C1=C\c1ccc2c(c1)OCO2	none (no result: SMN2 splice up)
CC(C)(C)C(=O)N1CCc2cc(-c3csc(N)n3)ccc21	Rab9 prom act 0.0891µM, FLuc modulator 0.239µM, ELG1 genotoxic inconclusive, SMN2 splice up inconclusive, NPC1 prom act 0.355µM
Cc1ccc(-c2cc(C(=O)NCc3cnn(C)c3C)c3cc(Br)ccc3n2)cc1	FLuc modulator 2.1µM
O=C(NC(=S)Nc1ccc(N2CCOCC2)cc1)c1ccco1	Rab9 prom act inconclusive, FLuc modulator inconclusive, ELG1 genotoxic inconclusive, SMN2 splice up 16µM, NPC1 prom act 2.8µM
Cc1ccc(/C=N/n2c(-c3ccco3)n[nH]c2=S)cc1	none (no result: SMN2 splice up)
Oc1[nH]c2ccccc2c1C=Nc1ccc2c(c1)OCCO2	Rab9 prom act 1.4µM, FLuc modulator 0.85µM, ELG1 genotoxic inconclusive, NPC1 prom act inconclusive (no result: SMN2 splice up)
COc1ccc(/C=C/C(=O)Nc2ccc(Cl)c(Cl)c2)cc1	FLuc modulator 4.78µM (no result: Rab9 prom act, ELG1 genotoxic, NPC1 prom act)
CCOC(=O)Cc1csc(NC(=O)c2cccc(OC)c2)n1	FLuc modulator inconclusive
COc1ccccc1N1CCN(/N=C\c2ccc(C)o2)CC1	Rab9 prom act 3.16µM, FLuc modulator 21.3µM, ELG1 genotoxic inconclusive, SMN2 splice up 11.2µM, NPC1 prom act 3.55µM
Cc1ccc(CNc2ccc3c(c2)ncn3C(C)(C)C)cc1	Rab9 prom act 3.98µM, FLuc modulator 9.53µM, ELG1 genotoxic inconclusive, SMN2 splice up 10µM, NPC1 prom act 1.78µM
CCCOc1ccc(C(=O)Nc2ccc3c(c2)OCCO3)cc1	Rab9 prom act 0.56µM, FLuc modulator 1.2µM, ELG1 genotoxic 2.9µM, NPC1 prom act 0.35µM (no result: SMN2 splice up)
O=C(CSc1nnc(-c2ccccc2F)o1)N1CCc2ccccc21	none (no result: Rab9 prom act, ELG1 genotoxic, NPC1 prom act)
COc1ccc([C@@H]2CC(=O)c3c(O)cc(O)cc3O2)cc1O	Rab9 prom act inconclusive, FLuc modulator 15µM, ELG1 genotoxic inconclusive, NPC1 prom act inconclusive
Cc1nc2cc(NCc3ccccc3O)ccc2n1Cc1ccccc1	FLuc modulator 24µM (no result: SMN2 splice up)
CN(C)c1ccc(NC(=O)Cn2cc3c(n2)CCCC3)cc1	FLuc modulator 19µM, ELG1 genotoxic inconclusive
COc1ccc(NC(=O)CSc2nnnn2-c2ccc(OC)cc2)cc1	none
CC(=O)Nc1ccc2nc(SCC(=O)O)sc2c1	none
COc1cc(/C=C2\SC(=S)N(NC(=O)c3ccncc3)C2=O)ccc1O	FLuc modulator 17µM (no result: SMN2 splice up)
CCCCOC(=O)Nc1cccc(C(=O)OCC)c1	Rab9 prom act 0.32µM, FLuc modulator inconclusive, ELG1 genotoxic inconclusive, SMN2 splice up inconclusive, NPC1 prom act 0.22µM
COc1ccc(-c2cc3nc4c(c(N5CCC6(CC5)OCCO6)n3n2)CCC4)cc1	none (no result: SMN2 splice up)
CCCN1CCC(NC(=S)Nc2ccc([N+](=O)[O-])cc2)CC1	none (no result: SMN2 splice up)
O=C(c1cc(-c2ccccc2O)on1)N1CCCCCC1	Rab9 prom act inconclusive, FLuc modulator 11µM, ELG1 genotoxic 23µM, NPC1 prom act inconclusive (no result: SMN2 splice up)
O=C(CSc1nnc(NC(=O)c2ccco2)s1)Nc1ccccc1Cl	FLuc modulator inconclusive (no result: SMN2 splice up)
c1cc2c3c(cccc3c1)NC(c1ccc3c(c1)OCO3)N2	FLuc modulator 26.9µM, NPC1 prom act inconclusive (no result: SMN2 splice up)
CN(C)/C=N/NC(=O)c1ccc(Cl)cc1	none
COc1ccc(-c2nc(C(=O)O)cs2)cc1OC	FLuc modulator inconclusive
CC(C)(C)c1ccc(C(=O)NCc2ccccc2)cc1	Rab9 prom act 6.3µM, FLuc modulator 11µM (no result: SMN2 splice up)
O=C1[C@@H]2[C@H](C(=O)N1O)[C@H]1C=C[C@@H]2C1	none
CC(C)n1c(NCc2nc3ccccc3n2C)nc2ccccc21	none
CCOc1ccccc1C(=O)N/N=C/c1c[nH]c2ccccc12	FLuc modulator inconclusive
CC(C)C[C@H](NC(=O)c1nc[nH]c1C(=O)NCCNC(=O)OC(C)(C)C)C(=O)CNCCNC(=O)c1[nH]cnc1C(=O)N[C@@H](C)C(=O)OC(C)(C)C	none (no result: Rab9 prom act, FLuc modulator, SMN2 splice up, NPC1 prom act)
CSc1nc(-c2ccccc2)nn1S(=O)(=O)c1ccc(Cl)cc1	none (no result: SMN2 splice up)
Cc1ccc(-c2csc3nnc(SCC(=O)NCc4ccc5c(c4)OCO5)n23)cc1	none
O=C(NCCCCNC(=O)c1ccc(F)cc1)c1ccc(F)cc1	none (no result: SMN2 splice up)
CC(C)(C)c1ccc(C(=O)NCCOc2ccccc2)cc1	Rab9 prom act inconclusive, FLuc modulator 0.34µM, ELG1 genotoxic 0.73µM, NPC1 prom act 0.32µM (no result: SMN2 splice up)
CC(C)OC(=O)c1ccc(NC(=O)c2ccco2)cc1	Rab9 prom act 3.2µM, FLuc modulator 13µM, ELG1 genotoxic 2.8µM, NPC1 prom act 2.5µM (no result: SMN2 splice up)
CCN1CCCC1CNC(=O)c1ccc2c(=O)n(CCOC)c(=O)[nH]c2c1 (configuration not stated)	none
O=C(O)c1ccc(N/N=C/c2cc3ccccc3nc2Cl)cc1	Rab9 prom act 2µM, FLuc modulator 0.757µM, ELG1 genotoxic inconclusive, NPC1 prom act 1.41µM (no result: SMN2 splice up)
C/C(=N\OC(=O)c1ccc(C)cc1)c1sc(C)nc1C	FLuc modulator 2.69µM
CCSc1nnc(NC(=O)c2ccc(Br)s2)s1	Rab9 prom act inconclusive, FLuc modulator 15.1µM, ELG1 genotoxic inconclusive, SMN2 splice up inconclusive, NPC1 prom act inconclusive
Nc1nonc1C(=O)NCCNc1ccc([N+](=O)[O-])cc1	none (no result: SMN2 splice up)
Cc1cc(C)c(S(=O)(=O)N2CCOC2CNC(=O)C(=O)NCCCN2CCOCC2)c(C)c1 (configuration not stated)	Rab9 prom act 1.4µM, FLuc modulator 8.5µM, ELG1 genotoxic inconclusive, NPC1 prom act 2.5µM (no result: SMN2 splice up)
Cc1nc(-c2ccccc2)sc1-c1ccnn1C	Rab9 prom act 2.2µM, FLuc modulator 4.8µM, ELG1 genotoxic inconclusive, SMN2 splice up 13µM, NPC1 prom act inconclusive
O=C(Nc1cccnc1)c1ccccc1Oc1ccccc1	none
Cc1ccsc1/C=N/Nc1nc2ccccc2[nH]1	Rab9 prom act 2.5µM, FLuc modulator 3.4µM, ELG1 genotoxic inconclusive, SMN2 splice up 11µM, NPC1 prom act 2.5µM
O=C(O)CCCn1c(O)c(C=C2N=c3ccccc3=N2)sc1=S	FLuc modulator 6µM (no result: SMN2 splice up)
c1ccc(-c2cn3nc4c(nc3n2)CCCC4)cc1	Rab9 prom act 0.126µM, FLuc modulator 0.301µM, ELG1 genotoxic 0.13µM, SMN2 splice up 0.501µM, NPC1 prom act 0.112µM
C[C@H](NC(=O)OC(C)(C)C)C(=O)N/N=C/c1cccc2nccnc12	none (no result: SMN2 splice up)
Cc1nc(N2CCOCC2)c2cc(-c3ccccc3)sc2n1	FLuc modulator 21µM
O=C(Nc1ncc(Cc2ccccc2)s1)C1CCCO1 (configuration not stated)	Rab9 prom act 2.2µM, FLuc modulator 4.3µM, ELG1 genotoxic inconclusive, SMN2 splice up 5µM, NPC1 prom act 1.1µM
O=c1c2ccccc2nc2sc(Nc3cccc4ccccc34)nn12	none (no result: Rab9 prom act, ELG1 genotoxic, SMN2 splice up, NPC1 prom act)
